{"source": "PubChem BioAssay", "key": {"[1]": {"assay": "LFS_MB_P medulloblastoma growth inhibition, cell-based, chromothripsis tumors, cisplatin or BGB combos (AID 1671449);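 also: cells exposed for 96 hours; 0% = vehicle DMSO and 100% = killing by high DMSO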", "conditions": "LFS_MB_P medulloblastoma cells"}, "[2]": {"assay": "HDN33 neuroblastoma growth inhibition, cell-based, chromothripsis tumors, cisplatin or BGB combos (AID 1671450);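 also: cells exposed to compound for four days; 0% = vehicle DMSO and 100% = cell killing by high DMSO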", "conditions": "HDN33 neuroblastoma cells, stronger effect = higher value"}, "[3]": {"assay": "ICB984 medulloblastoma cell growth inhibition, synergistic combos for chromothripsis tumors, cisplatin or BGB combos (AID 1671451; call rule not given here;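 also: cells exposed for 96 hours before readout; 0% = vehicle DMSO and 100% = killing by high DMSO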)", "conditions": "ICB984 medulloblastoma cells, drug combinations, stronger effect = higher value"}, "[4]": {"assay": "LFS_MB_1R medulloblastoma cell growth inhibition, synergistic combos for chromothripsis tumors, cisplatin or BGB combos (AID 1671452);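 also: cells exposed for 96 hours before readout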", "conditions": "LFS_MB_1R medulloblastoma cells, stronger effect = higher value"}, "[5]": {"assay": "HTB85 osteosarcoma cell growth inhibition, synergistic combos for chromothripsis tumors, BGB or cisplatin IC20 combos (AID 1671453);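 also: cells exposed for 96 hours before readout; 0% = vehicle DMSO and 100% = high DMSO killing control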", "conditions": "HTB85 osteosarcoma cells, drug combinations, stronger effect = higher value"}, "[6]": {"assay": "CRL2098 osteosarcoma cell growth inhibition, synergistic combos for chromothripsis tumors, BGB or cisplatin IC20 combos (AID 1671454);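 also: cells exposed for 96 h before readout; 0% = vehicle DMSO and 100% = killing by high DMSO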", "conditions": "CRL2098 osteosarcoma cells, drug combinations, stronger effect = higher value"}, "[7]": {"assay": "HD-MB03 medulloblastoma cell growth inhibition, synergistic combos for chromothripsis tumors, BGB or cisplatin IC20 combos (AID 1671455; in the data active = inhibition above about 83%;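 also: 0% = vehicle DMSO and 100% = high DMSO as cytotoxic control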)", "conditions": "HD-MB03 medulloblastoma cells, stronger effect = higher value"}, "[8]": {"assay": "UWB1.289 ovarian carcinoma cell growth inhibition, synergistic combos for chromothripsis tumors, BGB or cisplatin combos (AID 1671456);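 also: cells exposed to compound for four days; 0% = vehicle DMSO and 100% = killing by high DMSO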", "conditions": "UWB1.289 ovarian carcinoma cells, stronger effect = higher value"}, "[9]": {"assay": "LFS_MB_2R medulloblastoma cell growth inhibition, synergistic combos for chromothripsis tumors, cisplatin combos (AID 1671457);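 also: cells exposed to compound for four days before readout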", "conditions": "LFS_MB_2R medulloblastoma cells, stronger effect = higher value"}, "[10]": {"assay": "MDA-MB-436 breast carcinoma cell growth inhibition, synergistic combos for chromothripsis tumors, BGB or cisplatin combos (AID 1671458; call rule not given here;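 also: cells exposed for 96 hours; 0% = vehicle DMSO and 100% = killing by high DMSO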)", "conditions": "MDA-MB-436 breast carcinoma growth inhibition, drug combinations, stronger effect = higher value"}, "[11]": {"assay": "UWB1.289_BRCA1 ovarian cancer growth, cell-based, BGB or cisplatin combinations (AID 1671459)", "conditions": "UWB1.289 BRCA1 ovarian carcinoma, drug combinations, stronger effect = higher value"}, "[12]": {"assay": "human astrocyte viability loss, single and combined drugs, cytotoxicity control for chromothriptic childhood tumor combination screen, cell-based, BGB or cisplatin IC20 combos (AID 1671460);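 also: cells exposed to compounds for 96 hours before viability readout; 0% = vehicle and 100% = killing control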", "conditions": "Human astrocytes, drug combinations, stronger effect = higher value"}, "[13]": {"assay": "growth inhibition of BT084 medulloblastoma cells, cell-based, ICGC_MB145, cisplatin and BGB IC40 combos (AID 1671461);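 also: cells exposed to drugs for 96 hours; 0% = vehicle DMSO and 100% = high DMSO full killing control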", "conditions": "drug combinations, stronger effect = higher value"}, "[14]": {"assay": "growth inhibition of RCMB18 medulloblastoma cells, cell-based, cisplatin and BGB IC40 combos (AID 1671462);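 also: cells exposed to compound for four days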", "conditions": "stronger effect = higher value"}, "[15]": {"assay": "growth inhibition of CRL1545 osteosarcoma cells, cell-based, cisplatin and BGB IC20 combos (AID 1671464);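 also: cells exposed to compound for 96 hours before readout; 0% = vehicle DMSO and 100% = high DMSO killing control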", "conditions": "stronger effect = higher value"}, "[16]": {"conditions": "measured here: combination with BGB IC40, at 0.05 µM"}, "[17]": {"conditions": "measured here: with BGB IC20 combination, at 0.5 µM"}, "[18]": {"conditions": "measured here: with cisplatin IC20 combination, at 0.5 µM"}, "[19]": {"conditions": "measured here: combination with cisplatin, at 0.5 µM"}, "[20]": {"conditions": "measured here: combination with cisplatin, at 5 µM"}}, "note": "The source made the active and inactive calls. Rule as the data show it, unless noted: active = inhibition above about 80%; inactive = the rest."}
{"smiles": "CN(C)C(=S)NN=C(c1ccccn1)c1ccccn1", "values": [{"measurement": "inhibition", "setting": "[1]; at 0.5 µM, stronger effect = higher value", "value": "9.49% (inactive)"}, {"measurement": "inhibition", "setting": "[1]; measured here: combination with BGB IC20, at 0.005 µM", "value": 65.9, "unit": "%"}, {"measurement": "inhibition", "setting": "[1]; measured here: combination with BGB IC40, at 0.005 µM", "value": 60.3, "unit": "%"}, {"measurement": "inhibition", "setting": "[1]; [16]", "value": 73.6, "unit": "%"}, {"measurement": "inhibition", "setting": "[1]; measured here: combination with cisplatin, at 0.5 µM, stronger effect = higher value", "value": 14.7, "unit": "%"}, {"measurement": "inhibition", "setting": "[1]; measured here: combination with cisplatin, at 5 µM, stronger effect = higher value", "value": 65.2, "unit": "%"}, {"measurement": "inhibition", "setting": "[2]; BGB combo, at 5 µM", "value": 93.5, "unit": "%"}, {"measurement": "inhibition", "setting": "[2]; at 0.5 µM", "value": "96.3% (active)"}, {"measurement": "inhibition", "setting": "[2]; cisplatin combo, at 5 µM", "value": 96.8, "unit": "%"}, {"measurement": "inhibition", "setting": "[2]; [17]", "value": 96.5, "unit": "%"}, {"measurement": "inhibition", "setting": "[2]; [18]", "value": 96.3, "unit": "%"}, {"measurement": "inhibition", "setting": "[2]; single agent, at 5 µM", "value": 95.4, "unit": "%"}, {"measurement": "inhibition", "setting": "[3]; BGB IC20 combo, at 0.005 µM", "value": 49.9, "unit": "%"}, {"measurement": "inhibition", "setting": "[3]; BGB IC40 combo, at 0.005 µM", "value": 48.2, "unit": "%"}, {"measurement": "inhibition", "setting": "[3]; BGB IC40 combo, at 0.05 µM", "value": 88.6, "unit": "%"}, {"measurement": "inhibition", "setting": "[3]; at 0.5 µM", "value": "-3.29% (inactive)"}, {"measurement": "inhibition", "setting": "[3]; cisplatin combo, at 0.05 µM", "value": 88.1, "unit": "%"}, {"measurement": "inhibition", "setting": "[3]; cisplatin combo, at 0.5 µM", "value": -11.8, "unit": "%"}, {"measurement": "inhibition", "setting": "[3]; cisplatin combo, at 5 µM", "value": 27.2, "unit": "%"}, {"measurement": "inhibition", "setting": "[3]; measured here: 5 uM single agent, at 5 µM", "value": 32, "unit": "%"}, {"measurement": "inhibition", "setting": "[4]; at 0.5 µM", "value": "82.5% (active)"}, {"measurement": "inhibition", "setting": "[4]; [16]", "value": 62.2, "unit": "%"}, {"measurement": "inhibition", "setting": "[4]; [19]", "value": 96.8, "unit": "%"}, {"measurement": "inhibition", "setting": "[4]; [20]", "value": 91.5, "unit": "%"}, {"measurement": "inhibition", "setting": "[5]; at 0.5 µM", "value": "89.9% (active)"}, {"measurement": "inhibition", "setting": "[5]; measured here: with BGB IC20, at 0.5 µM", "value": 85.2, "unit": "%"}, {"measurement": "inhibition", "setting": "[5]; measured here: with BGB IC20, at 5 µM", "value": 92.5, "unit": "%"}, {"measurement": "inhibition", "setting": "[5]; measured here: with cisplatin IC20, at 0.5 µM", "value": 91, "unit": "%"}, {"measurement": "inhibition", "setting": "[5]; measured here: with cisplatin IC20, at 5 µM", "value": 88.7, "unit": "%"}, {"measurement": "inhibition", "setting": "[5]; single agent, at 5 µM", "value": 90.5, "unit": "%"}, {"measurement": "inhibition", "setting": "[6]; at 0.5 µM", "value": "98% (active)"}, {"measurement": "inhibition", "setting": "[6]; measured here: combination with BGB at IC20, at 0.5 µM", "value": 97.8, "unit": "%"}, {"measurement": "inhibition", "setting": "[6]; measured here: combination with cisplatin at IC20, at 0.5 µM", "value": 98.6, "unit": "%"}, {"measurement": "inhibition", "setting": "[7]; at 0.5 µM", "value": "86.8% (active)"}, {"measurement": "inhibition", "setting": "[7]; measured here: combo with BGB at IC20, at 0.5 µM", "value": 70.3, "unit": "%"}, {"measurement": "inhibition", "setting": "[7]; measured here: combo with cisplatin at IC20, at 0.5 µM", "value": 93.8, "unit": "%"}, {"measurement": "inhibition", "setting": "[8]; at 0.5 µM", "value": "88% (active)"}, {"measurement": "inhibition", "setting": "[8]; measured here: inhibition with BGB combination, at 0.05 µM", "value": 90.6, "unit": "%"}, {"measurement": "inhibition", "setting": "[8]; measured here: inhibition with cisplatin combination, at 0.05 µM", "value": 92.1, "unit": "%"}, {"measurement": "inhibition", "setting": "[9]; at 0.5 µM", "value": "61.3% (inactive)"}, {"measurement": "inhibition", "setting": "[9]; [19]", "value": 70.1, "unit": "%"}, {"measurement": "inhibition", "setting": "[9]; [20]", "value": 64.5, "unit": "%"}, {"measurement": "inhibition", "setting": "[10]; at 0.5 µM", "value": "81.2% (active)"}, {"measurement": "inhibition", "setting": "[10]; measured here: BGB combination, at 0.5 µM", "value": 73.4, "unit": "%"}, {"measurement": "inhibition", "setting": "[10]; measured here: BGB combination, at 5 µM", "value": 86, "unit": "%"}, {"measurement": "inhibition", "setting": "[10]; measured here: cisplatin combination, at 0.5 µM", "value": 85.1, "unit": "%"}, {"measurement": "inhibition", "setting": "[10]; measured here: cisplatin combination, at 5 µM", "value": 93.7, "unit": "%"}, {"measurement": "inhibition", "setting": "[11]; BGB combination, concentration series, at 5 µM", "value": 121, "unit": "%"}, {"measurement": "inhibition", "setting": "[11]; at 0.5 µM", "value": "87% (active)"}, {"measurement": "inhibition", "setting": "[11]; cisplatin combination, concentration series, at 5 µM", "value": 127, "unit": "%"}, {"measurement": "inhibition", "setting": "[12]; at 0.5 µM", "value": "77.8% (inactive)"}, {"measurement": "inhibition", "setting": "[12]; measured here: combo with BGB IC20, at 0.5 µM", "value": 77.7, "unit": "%"}, {"measurement": "inhibition", "setting": "[12]; measured here: combo with cisplatin IC20, at 0.5 µM", "value": 72.8, "unit": "%"}, {"measurement": "inhibition", "setting": "[13]; at 0.5 µM", "value": "72.7% (inactive)"}, {"measurement": "inhibition", "setting": "[13]; cisplatin combination, at 0.5 µM", "value": 77.7, "unit": "%"}, {"measurement": "inhibition", "setting": "[13]; cisplatin combination, at 5 µM", "value": 74, "unit": "%"}, {"measurement": "inhibition", "setting": "[13]; measured here: BGB IC40 combination 0.05 uM, at 0.05 µM", "value": 80.3, "unit": "%"}, {"measurement": "inhibition", "setting": "[13]; single agent, at 5 µM", "value": 83.9, "unit": "%"}, {"measurement": "inhibition", "setting": "[14]; at 0.5 µM", "value": "82.2% (active)"}, {"measurement": "inhibition", "setting": "[14]; cisplatin combo, at 5 µM", "value": 90.5, "unit": "%"}, {"measurement": "inhibition", "setting": "[14]; measured here: BGB IC40 combination, at 0.05 µM", "value": 80.1, "unit": "%"}, {"measurement": "inhibition", "setting": "[14]; [19]", "value": 86, "unit": "%"}, {"measurement": "inhibition", "setting": "[14]; single agent, at 5 µM", "value": 94.3, "unit": "%"}, {"measurement": "inhibition", "setting": "[15]; at 0.5 µM", "value": "96.9% (active)"}, {"measurement": "inhibition", "setting": "[15]; [17]", "value": 97.1, "unit": "%"}, {"measurement": "inhibition", "setting": "[15]; [18]", "value": 96.8, "unit": "%"}, {"measurement": "inhibition", "setting": "[15]; single agent, at 0.05 µM", "value": 88.4, "unit": "%"}, {"measurement": "inhibition", "setting": "[15]; single agent, at 5 µM", "value": 89.2, "unit": "%"}]}
